# Screens from PubChem.
# EP2 mod: EP2 receptor (human) modulation; P43116; EP2-expressing cells, cAMP HTRF FRET, PGE2 co-stimulation; induction, % at 25 µM; 0.83% of 260,000 active;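 active means compounds whose cAMP rise, as percent of the full-agonist control response, exceeds 60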;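 further: rat C6 glioma line stably carrying human EP2 under a CMV promoter; the protocol text gives 20 µM as final concentration; 100% = response of wells given 1 µM PGE2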
# Target sequence (P43116 whole entry, looked up): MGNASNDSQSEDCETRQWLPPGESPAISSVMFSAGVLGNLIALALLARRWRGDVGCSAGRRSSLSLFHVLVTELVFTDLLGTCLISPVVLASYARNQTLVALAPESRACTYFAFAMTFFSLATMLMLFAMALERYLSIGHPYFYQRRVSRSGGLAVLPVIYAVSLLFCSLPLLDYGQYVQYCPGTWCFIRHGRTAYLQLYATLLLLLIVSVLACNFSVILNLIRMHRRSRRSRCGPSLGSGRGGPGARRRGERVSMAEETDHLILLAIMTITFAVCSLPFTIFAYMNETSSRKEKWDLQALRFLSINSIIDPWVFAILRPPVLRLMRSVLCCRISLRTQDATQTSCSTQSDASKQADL
# Pf gametocyte: P. falciparum stage V gametocyte viability inhibition | AID 743093 | P. falciparum stage V gametocytes, ATP luminescence, 24 h | inhibition, % at 10.9 µM | 0.065% of 150,000 active;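 active means inhibition above the mean plus 3 SD of compounds within the control limits, set per campaign, cut at about 38% in these data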;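 further: 0% = DMSO wells and 100% = medium only without gametocytes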
# Furin inhibitor: human furin inhibition. P09958. purified furin, fluorogenic substrate cleavage. inhibition, % at 20 µM or 30 µM. 0.061% of 220,000 active. AID 463115; in the data active means inhibition above about 25%
# HSV replic up: HSV replication enhancement. HSV replication augmentation in cells, fold increase. maximum fold increase. 0.005% of 220,000 active. AID 1956; in the data active means maximum fold increase above about 1.5; tested in PC3 cells
# EP2 antag: blocks the human prostaglandin E2 receptor EP2; 0.52% of 260,000 active; inhibition, % at 25 µM; P43116; C6 glioma cells expressing human EP2, cAMP TR-FRET; cells stimulated with saturating PGE2;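 active means percent inhibition above 40 after rounding to a whole number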;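 further: rat C6 glioma host cells with rolipram phosphodiesterase inhibitor present; the protocol text gives 20 µM as final concentration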
# EP2 cAMP induct: EP2 receptor cAMP induction, counter-screens negative. calls only at 20 µM (by protocol). shares compounds with EP2 mod. 47% of 1,300 active. AID 1080. C6 glioma EP2 cells, cAMP HTRF induction; plus low (about EC15) PGE2 agonist;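 active means cAMP induction above 50% in the main assay while under 30% in all four parallel counter assays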;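 further: rat C6 glioma cells stably expressing human EP2 receptor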
# Starred values were filed as active, the others as inactive; i = inactive; ? = inconclusive; · = no result shown; + = active, no number; ! = not active in a repeat. This is a sample that favours compounds with a hit; in the whole collection about 1.4% have one here.
SMILES,EP2 mod,Pf gametocyte,Furin inhibitor,HSV replic up,EP2 antag,others
Cc1cccc(-c2cc3nc4c(c(N5CCOCC5)n3n2)CCCC4)c1,60.7*,16.0,-21.3,i,7.4,
O=C(C1CCCN(S(=O)(=O)c2cccc3nonc23)C1)N1CCN(c2ccccc2Cl)CC1 (centres undefined),10.8,-16.0,-25.1,i,6.4,
O=C(O)c1ccccc1CSc1nnc2c(n1)[nH]c1ccccc12,60.8*,10.6,-13.3,i,15.2,
Cc1ccc(Cn2c(=O)n(Cc3ccco3)c(=O)c3ccccc32)cc1,67.7*,14.4,-13.9,i,8.5,EP2 cAMP induct=+
O=c1cc(-c2ccccc2Cl)oc2c(NS(=O)(=O)c3cc(Cl)cc(Cl)c3O)ccc(O)c12,8.4,·,-5.6,i,45.0*,
CCOC(=O)[C@H]1[C@H]2COc3ccc(OC)cc3[C@@H]2N2C(=O)CN(Cc3ccc(Cl)cc3)C(=O)[C@@]12C,·,-4.3,·,·,·,
CCn1c(=O)c(C)nn2c3ccccc3nc12,12.0,11.7,-19.0,i,15.2,
CC(C)(C)Nc1scc(-c2ccccc2)[n+]1-c1ccccc1,22.4,12.1,-9.4,i,3.0,
COc1ccc(-c2cn3cc(C)ccc3n2)cc1F,-55.7,5.5,-7.0,i,1.8,
O=C(Nc1ccccc1)C1CCN(C(=O)c2ccccc2)CC1,-9.6,-21.1,-21.3,i,12.7,
O=C(C1=C(Nc2ccccc2)c2ccccc2S(=O)(=O)N1)c1ccccc1,-8.4,·,-14.2,i,2.7,
Clc1ccc(N2CCN(/N=C/c3ccncc3)CC2)cc1,-37.6,20.3,-21.2,i,2.3,
N#CC(C#N)=C1C=CC=CN1/C(=C\c1ccco1)C(=O)c1ccc(Br)cc1,-2.3,7.5,-21.7,i,48.8*,
CCCCCCSc1nc2c(c(=O)[nH]c(=O)n2C)n1C,64.2*,·,-20.9,i,10.3,
COc1ccccc1-c1cc2nc(C)c(CCC(=O)NCc3ccc(F)cc3)c(C)n2n1,-42.5,-12.2,-15.0,i,15.7,
FC(F)(F)c1cc(NC(=S)N2c3ccccc3-n3cccc3[C@H]2c2cccnc2)cc(C(F)(F)F)c1,-16.0,·,·,·,44.2*,
C=CCCC1(C)C(=O)N(c2ccccc2)c2ccccc21 (centres undefined),76.7*,15.3,-16.6,i,4.7,EP2 cAMP induct=+
CN(C)S(=O)(=O)c1cccc(-c2cn3cc(Cl)ccc3n2)c1,-79.9,·,-12.2,i,8.0,
Cc1nn(-c2cc(C)c3ccccc3n2)c2c1CCC2,63.8*,·,-21.8,i,-0.1,
Cc1cc2ccc(C)c(C)c2nc1SCC(=O)c1cccs1,14.4,1.5,-19.6,i,7.8,
Cc1ccc2[nH]c(=O)c(CN(Cc3nnnn3C3CCCCC3)C3CCCCC3)cc2c1,69.1*,·,·,·,4.8,
Cn1c(=O)c2c(nc(CN3CCN(c4ccccc4F)CC3)n2CCN2CCOCC2)n(C)c1=O,27.4,-1.1,-4.7,i,6.9,
CN(/N=C/C=C/c1ccccc1)C1=NS(=O)(=O)c2ccccc21,82.3*,-5.8,-10.2,i,3.4,EP2 cAMP induct=+
C=CCC1(C)C(=O)N(c2ccccc2)c2ccccc21 (centres undefined),68.9*,·,-2.6,i,3.7,EP2 cAMP induct=i
O=C1c2ccccc2C(=O)c2c(NC3CCCCC3)ccc(Nc3ccc(S(=O)(=O)O)cc3)c21,-14.5,·,·,·,71.0*,
SMILES,EP2 mod,Pf gametocyte,Furin inhibitor,HSV replic up,EP2 antag,others
O=C(O)c1cc(O)ccc1-c1ccc(O)cc1,4.5,·,-1.2,i,7.0,
O=[N+]([O-])c1cc2oc3c(c2c(C=NCc2ccccc2)c1O)CCCC3,22.0,13.9,7.1,i,48.4*,
Cn1cnc([N+](=O)[O-])c1Sc1nc(N)nc2c1ncn2[C@@H]1C[C@H](O)[C@@H](CO)O1,13.2,·,·,·,48.1*,
Nc1nc(Nc2ccccc2F)nc(NCc2ccccc2)c1[N+](=O)[O-],76.1*,12.0,-14.5,i,5.5,
COC(=O)CSc1nnc2n(C3CCCCC3)c(=O)c3c4c(sc3n12)CCCC4,31.1,·,-6.2,i,15.1,
COc1ccccc1N=c1oc2cc(O)ccc2cc1C(N)=O,6.4,55.6*,-200.6,i,9.4,
Cc1ccccc1NC1=C(C(=O)c2ccccc2)N(C)S(=O)(=O)c2ccccc21,78.3*,·,-1.5,?,11.7,EP2 cAMP induct=+
COc1ccc(-n2c(COc3cccc4ccccc34)nnc2SCC(=O)NCc2ccco2)cc1,65.9*,-13.4,2.9,i,11.6,EP2 cAMP induct=i
CCOc1ccc(NC(=O)CSc2nc3c([nH]c4ccccc43)c(=O)n2C)cc1,-8.4,·,-5.3,i,6.1,
COc1ccccc1NC(=O)C1=C(C)NC2=C(C(=O)CC(C)(C)C2)C1c1cccs1 (centres undefined),62.8*,·,·,·,14.7,
CCOC(=O)c1c(NC(=O)CSc2nnc(-c3cccc(O)c3)o2)sc(C)c1C,44.9,·,·,·,7.2,
O=c1[nH]c2ccc(Cl)cc2c(-c2ccccc2)c1N1CCN(c2ccccn2)CC1,72.7*,-22.2,-0.1,i,7.2,EP2 cAMP induct=i
Cc1cc(CNC(=O)COc2cc(F)ccc2[N+](=O)[O-])c2ccccc2n1,-58.3,·,-25.9,i,5.2,
CC(=O)C1=C(C)NC(SCC(=O)Nc2nccs2)=C(C#N)C1c1ccccc1Cl (centres undefined),-23.0,·,-18.7,i,13.3,
O=C(/C(=C/O)N=Nc1ccc(Cl)cc1)c1ccncc1,-14.9,0.1,-24.3,i,10.9,
O=C(c1cccs1)c1coc2ccc(O)cc12,-22.1,-30.9,-5.7,i,18.4,
CCOc1ccc(C(=O)Nc2ccc(N3CCN(C)CC3)cc2)cc1Br,29.0,5.4,26.0*,i,13.4,
N#CSc1cnc(N)s1,-120.5,·,·,·,110.5*,
Cn1nc(C(=O)N2CCN(C(c3ccccc3)c3ccccc3)CC2)c2ccccc2c1=O,12.2,-26.8,-9.5,i,14.4,
C=C(C)Cn1c(SCc2ccc(Cl)cc2)nc2c1c(=O)[nH]c(=O)n2C,70.8*,·,·,·,11.9,
COc1ccc(CN2C[C@H](Cc3ccccc3)[C@@H](CC(=O)Nc3ccccc3)C2=O)cc1,·,-21.0,·,·,·,
O=C(OCC(=O)N1CCN(C(=O)c2ccco2)CC1)c1cc(S(=O)(=O)Nc2ccc(Cl)cc2)ccc1O,13.0,·,-17.9,i,5.3,
O=C(c1ccc(N2CCOCC2)cc1)c1cccs1,-11.6,-18.1,-13.2,i,8.3,
Cc1ccc(-c2nc(NC(=O)c3nn(C)cc3[N+](=O)[O-])sc2C)cc1C,-28.6,·,-7.4,·,·,
Cc1ccc(Nc2nc(/N=C/N(C)C)n[nH]2)cc1C,3.7,-1.5,-6.6,i,7.4,
SMILES,EP2 mod,Pf gametocyte,Furin inhibitor,HSV replic up,EP2 antag,others
O=C(CSc1nnc(-c2ccccc2O)o1)Oc1ccc(Br)cc1,6.6,25.6,-23.5,i,2.6,
CCOP1(=O)OCC2OC(n3cnc4c(N)ncnc43)C(O)C2O1 (centres undefined),103.6*,-5.6,-25.2,i,4.9,
O=c1c2ccccc2n(Cc2ccc(Cl)cc2)c(=O)n1Cc1ccco1,50.8,16.8,-11.4,i,4.2,EP2 cAMP induct=+
Cc1cc(-c2ccccc2)nc2cc(C(=O)N(Cc3ccccc3)Cc3ccccc3)nn12,72.2*,·,-3.2,i,6.9,EP2 cAMP induct=+
CCOC(=O)c1c(-c2ccccc2)csc1NC(=S)NC,32.7,-3.6,-3.2,i,18.9,
CC1=CC(C)(C)N(S(=O)(=O)c2ccc(F)cc2)c2ccc(C)cc21,72.4*,·,-6.4,·,15.9,EP2 cAMP induct=+
O=C(Nc1ccccc1N1CCCC1)c1cccc(Cl)c1Cl,40.2,10.9,-17.2,i,4.6,
